# IDE act = IDE (human) activation, cell-based; P14735; HEK cells, FAbeta-B cleavage, fluorescence polarization; 0% vehicle, 100% cell-free pure enzyme wells; activation, % at 5.96 µM; hit rate 0.073% among 340,000; AID 493087;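 active = activation above the mean of all tested compounds plus 3 SD, set per screening campaign, cut at about 17% in these data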
# PfM18AAP inh = blocks P. falciparum M18 aspartyl aminopeptidase; recombinant PfM18AAP, H-Glu-NHMec fluorogenic cleavage; inhibition, % at 7.35 µM; hit rate 1.2% among 290,000;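 active = inhibition above the campaign mean inhibition over all tested compounds plus 3 SD, cut at about 28% in these data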;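 note: 0% = plate median of test compound wells and 100% = 2 mM ZnCl2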
# CaV13 FRET inh = Disruptors of the CACNA1D IQ motif to Ca2+-dependent inactivation inhibitor domain association, primary screening, Förster resonance energy transfer in intact living …. inhibition, % at 12.3 µM. HEK cells, CFP/YFP FRET ICDI-IQ, plate reader, 10 min; percent FRET-ratio fall versus neutral wells. hit rate 0.098% among 340,000;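 active = mean replicate inhibition of at least 30% and at least 1% of replicates passing that level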;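 note: 0% = median of the neutral control wells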
# ALR H2O2 inh = human ALR oxidase inhibition via reduced H2O2 | purified ALR, DTT oxidation, H2O2 HRP-luminol luminescence | inhibition, % (no concentration beside the values) | hit rate 3.8% among 290,000;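 active = mean replicate inhibition above about 79%, with every replicate also reaching it, limit read from the data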
# PolyA inh = inhibitors of polyadenylation in S. cerevisiae. hit rate 0.02% among 300,000. S. cerevisiae SKY197-pL101 polyadenylation reporter, beta-gal luminescence; efflux-impaired pdr1/pdr3 knockout yeast; score 100 = 6 SD above DMSO. activity score, % at 12 µM;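 active = lowest replicate activity score at least 50, where 100 means six control SD above control mean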;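 note: yeast exposed to compound for 9 h at 30 °C; higher score means more reporter readthrough which indicates perturbed polyadenylation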
# IDE cell inh = inhibitors of human insulin-degrading enzyme in cells; HEK cells, FAbetaB cleavage, fluorescence polarization; inhibition, % at 5.59 µM; hit rate 0.41% among 320,000;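 active = percent inhibition above the average of all tested compounds plus 3 SD, set per screening campaign, cut at about 16% in these data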;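 note: IDE supplied by intact live HEK cells; FP after avidin binding of uncleaved biotin substrate so inhibition keeps polarization high; 0% = DMSO wells and 100% = 60 µM reference IDE inhibitor Ii1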
# * = called active by the depositor; ? = inconclusive; · = no result given. Sampled rows, rich in hits. Any-hit rate of the full collection: about 4.1%.
SMILES,IDE act,PfM18AAP inh,CaV13 FRET inh,ALR H2O2 inh,PolyA inh,IDE cell inh
COc1cc(/C=N/N2CCN(Cc3ccccc3)CC2)cc(OC)c1OC,·,·,-6,·,·,·
Cc1ccc(Oc2nn[nH]n2)cc1,3,-4,-8,-4,10,1
COCCn1c(CCC(=O)O)ccc1-c1cccs1,7,5,-5,81*,-3,3
Cc1ccccc1NC(=O)Cn1c(=O)sc2ccccc21,4,-8,-2,-15,12,2
COc1ccc([C@H]2C[C@@H](O)[C@H](n3cc(C4CC4)nn3)CN2CC2CCCCC2)cc1,·,·,-3,·,·,·
CC(=O)NC(Cc1cc(C)ccc1C)C(=O)N1CCN(C(=O)c2ccc([N+](=O)[O-])cc2)CC1 (centres undefined),1,-7,-6,-30,1,0
Cc1cccc(N2CCN(C(=O)c3cn4ccccc4n3)CC2C)c1 (centres undefined),3,1,11,83*,1,0
C/C(=N\Nc1ccc([N+](=O)[O-])cc1)c1ccc(O)cc1,·,1,16,99*,-68,9
Cc1ccc2c(c1)c1nnc(SCC(=O)Nc3cccc(Cl)c3C)nc1n2CC(=O)O,-2,2,-7,-10,0,1
COc1ccc2nc(NNC(=O)C3COc4ccccc4O3)sc2c1 (centres undefined),2,31*,-5,99*,-12,2
Cc1ccc(N=c2sc(C)c(C)n2C)cc1,0,-3,-5,99*,-1,10
COc1cccc(-c2nc(SCC(=O)Nc3nc(-c4ccccc4)c(C)s3)[nH]c(=O)c2C#N)c1,3,7,12,99*,20,1
COc1ccccc1NS(=O)(=O)c1ccc(Cl)c(NC(=O)CN2C(=O)c3ccccc3C2=O)c1,7,2,-4,-9,5,-2
COc1ccc(C(=O)N2CCCC(Nc3ccc(C(C)C)cc3)C2)c(OC)n1 (centres undefined),1,-4,-7,32,-11,7
CCOC(=O)Cc1cc(=O)c2c(=O)n(-c3ccccc3)[nH]c2[nH]1,-1,18,-3,78*,6,-1
Cc1ccc(N2CCN(S(=O)(=O)c3ccc4c(c3)NC(=O)C(C)C(=O)N4)CC2C)cc1 (centres undefined),1,-4,-3,97*,-12,-1
CCOc1cc(C2C(C#N)=C(N)SC(N)=C2C#N)ccc1OCCN1CCOCC1,1,10,-6,99*,-4,8
Cc1ccc(S(=O)(=O)Nc2ccc(N=Nc3ccc(O)cc3)cc2)cc1,6,-4,9,90*,-7,-4
Cc1nc2sccn2c(=O)c1S(=O)(=O)N1CCN(c2cccc(C(F)(F)F)c2)CC1,1,-17,-2,1,8,2
O=C1c2ccccc2[C@@H]2C[C@@H](O)[C@H](Nc3cccc(Cl)n3)CCN12,3,·,-8,·,·,·
COc1cccc2c1C(=O)c1c(O)c3c(c(O)c1C2=O)C[C@@](O)(C(=O)CO)C[C@@H]3O[C@H]1C[C@H](N)[C@H](O)[C@H](C)O1,9,28*,-6,-6,-13,4
CCc1ccc(NC(=O)CSc2nnc(C)c(=O)n2N)cc1,0,-4,·,99*,-9,6
O=C(CSc1ncccn1)Nc1ccc(S(=O)(=O)N2CCCCC2)cc1,7,5,-5,-11,-2,5
CCCS(=O)(=O)c1c(S(=O)(=O)CCC)c2ccc(C(N)=O)cn2c1C(=O)c1ccc(OC)cc1,3,0,-7,3,-1,4
O=C(COc1cc(Cl)c(Cl)cc1Cl)Nn1cnnc1,4,30*,-6,1,10,0
SMILES,IDE act,PfM18AAP inh,CaV13 FRET inh,ALR H2O2 inh,PolyA inh,IDE cell inh
COc1ccc2nc(NC(=O)CSc3nnc(C)n3N)sc2c1,-6,-6,-4,3,-14,2
Cc1ccc(C(=O)N(C)[C@H]2C[C@H]3c4[nH]c5c(-c6ccccc6)cccc5c4CCN3C(=O)[C@H]2[C@H](C)O)cc1,·,·,-4,·,·,·
O=C(Nc1ccc(O)cc1C(=O)O)c1ccc2c(c1)C(=O)N(Cc1ccco1)C2=O,0,-11,-4,54,15,3
C/C(=N\NC(=O)COc1ccc(C)cc1[N+](=O)[O-])c1cccs1,5,-10,-4,1,98*,-8
CC(C)(C)OC(=O)NN=C(c1ccc(O)cc1)c1ccc(O)cc1,7,10,-9,82*,11,4
Cc1ccc(/C=N/n2cc(-c3ccccc3)[nH]c2=S)s1,-6,53*,-12,?,1,3
COc1ccc(C(Nc2ccccn2)c2oc(CO)cc(=O)c2O)cc1 (centres undefined),-2,0,-5,98*,10,-2
N#Cc1ccc(C(=O)Nc2ccc3ccccc3c2)cc1,-4,2,-7,-3,-3,10
CCc1ccc(CN(C(=O)COc2c(C)cccc2C)C2CCS(=O)(=O)C2)cc1 (centres undefined),2,-7,-7,-17,9,3
Cc1cc[n+](-c2[nH]c(=O)sc2/C=N/N=C(\[O-])c2ccncc2)cc1C,4,29*,-2,18,1,6
Cc1cc(C)cc(NC(=O)c2ccc(CSc3nnnn3C)cc2)c1,3,1,·,32,-11,8
CCSc1cnc(-c2ccccc2)n1CC,4,-5,-4,-5,-9,3
CCCN1C(=O)c2ccccc2NC1c1ccc(O)c(OCC)c1 (centres undefined),0,3,-4,86*,10,0
O=C(CSc1ncnc2nc[nH]c12)c1ccccc1,-2,-1,-3,2,18,2
CC(NC(=O)CCCCCN1C(=O)c2ccccc2C1=O)c1ccc2c(c1)CCCC2 (centres undefined),6,0,-8,-2,-10,0
